This is one part of a sample in which hits are shown more often than they occur.
CD40 NFkB inh – CD40 pathway inhibition in BL2 cells. 0.94% of 83,000 active. BL2 NF-kB luciferase reporter, CD40L-induced, 4 h. AID 1053188. inhibition, % at 10 µM;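 active = mean inhibition of at least 50% with a set share of replicates also reaching that level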
Numbers stand for hits; 0 = inactive.

SMILES | CD40 NFkB inh
O=C(Cc1ccccn1)N1CCCCN2[C@H](CO)[C@@H](c3ccc(Br)cc3)[C@@H]2C1 | 0
O=C(O)[C@@H]1[C@@H](CO)[C@@H]2Cn3c(ccc(-c4ccccc4)c3=O)[C@H]1N2C(=O)C1CCCCC1 | 0
O=C(Cc1ccccn1)N1CCCCN2[C@@H](CO)[C@@H](c3ccc(-c4ccccc4F)cc3)[C@@H]2C1 | 0
COc1cccc(CN2CC3(C2)[C@H](c2ccccc2)[C@H](CO)N3C(=O)Cc2ccccc2)c1 | 0
O=C1CNC[C@@H]2[C@@H](c3ccc(Br)cc3)[C@@H](CO)N12 | 0
COc1ccc(CC2C(=O)NC(C)C(=O)N(C)C3C(=O)N(C)C(Cc4ccc(O)c(c4)Oc4ccc(cc4)C3O)C(=O)NC(C)C(=O)NC(C)C(=O)N2C)cc1 (stereo unspecified) | 124
COc1cc2cc(C(=O)N3CC(COS(C)(=O)=O)c4ccc(O)cc43)[nH]c2c(OC)c1OC (stereo unspecified) | 91
CC=Cc1ccc2n(c1=O)C[C@H]1[C@H](CO)[C@@H](C(=O)N(C)C)N[C@@H]21 (mixture of isomers) | 0
CN1[C@@H](CO)[C@@H]2c3ccccc3NC[C@@H]21 | 0
CN(C)CC#Cc1ccc([C@@H]2[C@H]3CN(C(=O)Cc4ccccn4)CCCCN3[C@H]2CO)cc1 | 0
C[C@@H]1CN([C@@H](C)CO)C(=O)c2c(c3ccccc3n2C)-c2ccccc2CO[C@H]1CN(C)C(=O)Oc1ccccc1 | 0
COc1cccc(-c2ccc([C@@H]3[C@H](CO)N4CCCCN(C(=O)Cc5ccncc5)C[C@@H]34)cc2)c1 | 0
O=C(C1CC1)N1C[C@@H]2N[C@H](C1)C2c1ccc(-c2cncnc2)cc1 (stereo partly specified) | 0
